The full list was thinned out, with hits kept by preference.
KDM5B inhibitor – KDM5B demethylase inhibition. Q9UGL1. 2.6% of 220,000 active. KDM5B demethylase, FDH-coupled NADH fluorescence (FDH is formaldehyde dehydrogenase). Potency, µM (highest dose often 57.7 µM), actives largely listed as inhibitors; active = well fitted inhibition curve with a large enough effect; also: nearly all actives have a fitted effect of over 70% in size
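qHTS format, multiple compound concentrations. Buffer 50 mM HEPES pH 7.5/0.01% Tween-20; 200 nM KDM5BΔAP final; 10 min compound preincubation; substrate-mix levels 12.5 µM peptide, 25 µM α-KG, 0.25 mM NAD⁺; 30 min RT; ΔRFU.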
Hits are given with their value; i = inactive.

SMILES	KDM5B inhibitor
Cn1c(=O)c2nc(SCCC(=O)O)n(Cc3ccc(F)cc3)c2n(C)c1=O	i
Cc1ccc(C2=NC3(CCN(C(=O)c4cccc5[nH]ccc45)CC3)ON2)cc1	32µM
Cc1noc(C)c1-c1cc2cc(CN(C)C)oc2c(NCc2ccccc2)n1	i
NC(=O)[C@H]1C[C@@H](O)[C@H](O)[C@H]2[C@@H]1SC(=Nc1ccccc1)N2CC1CCCCC1	i
CC(C)(C(=O)NCCc1ccccc1)C1CCOCC1	i
CC(=O)N1CC(CO)C2(CCN(C(=O)c3ccc(Br)cc3)CC2)C1 (centres undefined)	i
O=C(N[C@H]1CCN2C(=O)c3cc(-c4ccc5c(c4)OCO5)ccc3NC(=O)[C@H]12)c1cccc(F)c1	i
Cc1ccc(S(=O)(=O)CCC(=O)OCC(=O)NC2CCCC2)cc1	i
COc1ccc(C(=O)/C(C#N)=C\c2ccc(Cl)c(Cl)c2)cc1	i
COc1cccc(CN2C(=O)CCCCC2C(=O)NCCCN2CCc3ccccc3C2)c1 (centres undefined)	i
Cc1ccc2c(CN3CCC(O)CC3)cc(=O)oc2c1C	i
Cc1ccccc1NC(=O)c1ccc2c(c1)OCCN(C1CCC1)C2	i
COCc1ccc2c(c1)c(OC(C)(C)C(=O)NCCc1cccnc1)nn2Cc1ccccc1	i
CC(Sc1nnc(-c2c[nH]c3ccccc23)o1)C(=O)N1CCNC1=O (centres undefined)	i
O=C(O)CCn1ncc2cc(OC3CCN(C(=O)Oc4ccccc4Cl)CC3)ccc21	i
CC1CCCCC1NC(=O)c1cc2c(Cl)nc3ccccc3c2s1 (centres undefined)	i
Cc1ccc(C(=O)NC(C)c2ccc3c(c2)NC(=O)CO3)s1 (centres undefined)	i
O=C(Cc1c[nH]c2ncc(-c3ccccc3)cc12)Nc1ccc(C(F)(F)F)cc1	i
CCOc1cc(-c2noc(-c3ccccc3)n2)ccc1OCC(=O)NC(C)(C)C	i
O=C(NC1CCCCC1)c1ccc2c(Cl)c3c(nc2c1)CCCC3	i
O=C(NCc1ccccc1F)c1ccc2ccccc2n1	i
O=C(CN1CCC2(CC1)OCCO2)Nc1cc(Cl)cc(Cl)c1	i
Cc1ccc(-n2cccn2)c(CN2CCCC(CCC(=O)Nc3ccccc3F)C2)c1 (centres undefined)	i
CN1C[C@@H]2CC[C@H](CC1=O)N2C(=O)c1cnn2cc(CCO)cnc12	32µM
Cc1ccc(-n2cnc3cc(C(=O)NCCC4=CCCCC4)ccc32)c(C)c1	i
SMILES	KDM5B inhibitor
CN(C(=O)COC(=O)c1ccc(F)c(Cl)c1)c1ccc(F)cc1	i
Cc1cc(C(=O)N2CCN(S(=O)(=O)c3ccccc3)CC2)c(C)n1Cc1ccccn1	i
Cc1cc2c(-c3cccnc3)nc(-c3c(C)noc3C)cc2[nH]1	28µM
CCOc1ccccc1C(=O)N(Cc1ccccc1)C1CCS(=O)(=O)C1 (centres undefined)	i
Cc1nc(N2CCC(NC(=O)c3cccc4[nH]ccc34)CC2)cc(C(F)(F)F)n1	28µM
Cc1ccc(C(=O)N2CCC(n3cc(-c4nc(C(C)C)no4)nn3)C2)cc1C (centres undefined)	i
O=S(=O)(c1ccc(F)cc1F)N1CCN(Cc2cccc3cccnc23)CC1	i
CC(C)c1ccc(C(=O)N2CCC(N3CC4CC(C3)[C@H]3CCCC(=O)N3C4)CC2)cc1 (some centres undefined)	i
CC(C)(C)C(=O)NC(Nc1ccc2ccccc2c1)C(Cl)(Cl)Cl (centres undefined)	i
COc1ccnc(CN2CCC3(CC2)CN(CCOc2ccccc2)C(=O)O3)c1OC	i
COc1ccccc1NC(=O)NCCN1CCNC1=O	i
Cc1c(/C=C(/C#N)c2ccccn2)cc(C#N)n1C	i
COc1cc2c(cc1NC(=O)CSc1nc3ccccc3o1)oc1ccccc12	i
O=C1CO[C@H]2CCN(Cc3c[nH]c4ccccc34)CC[C@@H]2N1Cc1ccccc1	i
Cc1ccc(Cl)cc1N1CCN(S(=O)(=O)c2c(C(=O)N3CCCCC3)c(C)n(C)c2C)CC1	i
Cc1ccccc1Cn1nc(C)c(NS(=O)(=O)c2c(C)nn(C(F)F)c2C)c1C	i
O=C(NCCN1CCCCC1)c1nc(-c2cccc3[nH]ccc23)no1	i
Cn1nccc1-c1ccc2ncn(-c3ccc(F)cc3F)c(=O)c2n1	40µM
CCOC(=O)C(C)Oc1cccn2c(=O)c(-c3cc(C)n(-c4ccc(Cl)cc4)n3)c(C)nc12 (centres undefined)	22µM
COc1ccc(C(=O)NCC2Cn3cccc3C(=O)N2C)cc1 (centres undefined)	i
CC(C)c1noc([C@@H]2C[C@@H](O)CN2Cc2ccc(N(C)C)cc2)n1	i
O=C(NC1CCCCCCC1)c1ccc(F)cc1	i
COc1ccc(C(=O)NC2CCN(c3cc(-c4ccccc4)[nH]n3)C2)cc1F (centres undefined)	i
Cc1c(C(=O)NC(C)c2ccc(F)c(F)c2)[nH]c2c1C(=O)CC(C)(C)C2 (centres undefined)	i
COCC(=O)N1CCN(c2nc3ncccc3o2)CC1	32µM
SMILES	KDM5B inhibitor
O=C(NC1CCCC1)N1CCCN(c2nc3ncccc3o2)CC1	28µM
Cc1ccc(-c2cc3c(=O)n(CCNC(=O)c4cc(F)ccc4F)ccn3n2)c(C)c1	i
C[S+](=O)([O-])N1CC2(CCN(C(=O)CCC(=O)O)C2)Cc2ccccc21 (centres undefined)	40µM
CN1Cc2ccc(Nc3ccccc3)nc2C(C)(C(=O)NCc2cccs2)C1 (centres undefined)	31.6µM
Cc1ccc(C)c(NC(=O)C2CCCN(S(=O)(=O)Cc3ccccc3Cl)C2)c1 (centres undefined)	i
O=C(CCC(=O)c1ccc2c(c1)CCC2)Nc1ccc2c(c1)CCC2	i
CCNC[C@H]1O[C@H](Cc2cc(-c3ccc(F)cc3)on2)CC[C@@H]1O	i
COc1ccc(Cl)cc1-c1ccc2c(c1)C(=O)N1CCN(C(=O)CN)C[C@H]1C(=O)N2	35µM
Cn1nc(C(=O)NC2CCCc3c2[nH]c2ccccc32)c2ccccc2c1=O (centres undefined)	25µM
Cc1ccc(C(=O)/C=C/c2ccc(-c3cc(Cl)ccc3Cl)o2)cc1	i
Cc1ccc(C(=O)N2CCC(C(NC(=O)c3ccccc3C)C(=O)NCC(C)C)CC2)cc1 (centres undefined)	i
Cc1ccc(C2c3[nH]c4ccccc4c3CCN2C(=O)CCC2CCCC2)cc1 (centres undefined)	i
CC(C)(C)c1nc(C(=O)N2CCCC2)n2ccncc12	100µM
Cc1ccc(N/N=C/c2ccc(C)s2)cc1	i
O=C(NC1CCCCC1)N1CCCC(c2noc(COc3ccccc3F)n2)C1 (centres undefined)	i
Cc1ccc(-c2ccc3nnc(CNC(=O)c4cc(F)ccc4Cl)n3n2)cc1	13µM
O=C(Nc1ncn(Cc2cccc(Cl)c2)n1)c1ccn(COc2ccc(Cl)cc2)n1	i
O=C(c1ccc(OCc2cn3ccccc3n2)cc1)N1CCN(C(=O)c2cccs2)CC1	i
COc1ccccc1/C=C/CN1CCn2nc(CO)cc2C1	28µM
CCOC(CNC(=O)CSCc1nc(-c2ccc(C)cc2)oc1C)OCC	i
Cc1cc(CN2CCC3(CC2)CN(C2CCC2)CC3CO)n(C)n1 (centres undefined)	18µM
CC(=O)c1c(C)[nH]c(C(=O)C(C)OC(=O)c2c(F)cccc2F)c1C (centres undefined)	i
COc1ccc(C2C(C(C)=O)=C(O)C(=O)N2c2ccc(C)c(Br)c2)c(OC)c1 (centres undefined)	i
Cc1cccc(C(=O)Nc2nn3c(-c4cccc(C)c4)nnc3s2)c1	i
CCn1ccc(C(=O)N2CCC(c3cc(Cc4ccccc4)[nH]n3)CC2)n1	i
SMILES	KDM5B inhibitor
Cc1ccc(CSCCNC(=O)NNC(=O)c2ccc(C)cc2)cc1	i
O=C(Nc1ccsc1)O[C@@H]1CO[C@H]2[C@@H]1OC[C@@H]2Nc1nccc(-c2cccc(F)c2)n1	i
O=C(NCc1ccc(Cl)cc1)NC1CC1	i
COc1cccc(N2CC(C(=O)NCC3CC3)NC2=O)c1 (centres undefined)	i
Cc1ccc(-c2cc(C(=O)NC3CCC(C)CC3)c3ccccc3n2)cc1C (centres undefined)	i
COc1ccc(-c2cc(-c3ccccc3O)cn3cncc23)cc1	3.5µM
CCCCC1CCC(C(=O)NNC(=O)c2ccc(Cl)cc2)CC1 (centres undefined)	i
CCOc1ccc(C(=O)N2CCC3(CC2)CN(c2ncccn2)CC3CO)cc1 (centres undefined)	25µM
Cc1nc(N2CCC(NC(=O)c3ccccn3)CC2)cc(C(F)(F)F)n1	i
COc1ccc2oc(=O)cc(CN3CCN(C(=O)c4c(OC)cccc4OC)CC3)c2c1	i

High-throughput results as filed in PubChem BioAssay.
